These results are taken from PubChem BioAssay AID1347434 (National Center for Advancing Translational Sciences (NCATS), 2020).

Among all 1,200 compounds or so, about 30 (2%) were called active. A call without a number means that no potency is given here. Roughly 23% stayed inconclusive and do not appear here. This is one part of a sample in which actives are shown more often than they occur. Calls follow the shape of the dose curve; as a rule, active = well fitted inhibition curve with a large enough effect; inconclusive = small, poorly fitted or top-dose-only effect; inactive = flat fitted curve, though single readings scatter.
Potency is read from the fitted curve at half-maximal effect.

Single-stranded DNA cytosine deaminase (Homo sapiens), sequence (Q9GZX7 whole entry, looked up): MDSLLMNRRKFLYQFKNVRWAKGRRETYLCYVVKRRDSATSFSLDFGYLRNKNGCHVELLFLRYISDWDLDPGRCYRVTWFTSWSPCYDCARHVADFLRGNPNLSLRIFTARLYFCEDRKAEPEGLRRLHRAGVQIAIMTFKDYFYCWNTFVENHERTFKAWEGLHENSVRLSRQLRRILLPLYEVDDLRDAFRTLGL

The test has as its target Single-stranded DNA cytosine deaminase (Homo sapiens) (UniProt Q9GZX7). Briefly: Confirmatory qHTS assay for inhibitors of Activation Induced Cytidine Deaminase (AID): AID signals. The settings on record: recombinant AID, FRET deamination/UDG coupled fluorescence, 4 h; series mostly up to 115 µM. From the text: Assay Provider (PI) Patricia Gearhart Ph.D. National Institute on Aging National Institute of Health (NIH), Bethesda, MD Assay Provider (PI) Rahul Kohli Ph.D. Perelman School of Medicine University of Pennsylvania, Philadelphia, PA Activation-Induced Deaminase (AID) is a cytosine deaminase which converts cytosine into uracil within stretches of ssDNA. The presence of uracil in DNA initiates a cascade of mutagenic DNA repair to introduce point mutations and DNA double strand breaks. Specific targeting of AID to the immunoglobulin heavy chain loci (Igh) promotes mutagenesis in the antibody variable region for somatic hypermutation (SHM) or switch regions leading to class switch recombination (CSR). However, AID also plays a role in accumulating unnecessary mutations across the genome. Mis-targeting of AID results in the initiation of tumor development and leads to greater drug resistance among cancer cells when continually expressed. To identify an AID inhibitor, a small molecule library will be screened in collaboration with NCATS core facility at NIH. To confirm biological function, inhibitors will be examined in an in vitro murine B-cell activation assay and subsequent secondary validation screens. Top molecules will be further screened to identify inhibitory efficacy against a wild type primary splenocytes assay. Using these approaches, we hope to identify a small molecule with great efficacy and low toxicity for use as a molecular probe to further characterize AID's intricacies, or even as a therapeutic. A FRET based analysis of cytosine deamination, was developed to identify potential inhibitors of AID catalytic activity. This screen has two signal output, Read 1 evaluates the AID inhibition response. The second readout (Read 2) evaluates UDG response and is uses as a counterscreen to exclude false positive inhibitors. Inhibition in AID and inactivity in the UDG signal is the desired outcome for this assay.
PROTOCOL TABLE SEQUENCE No. (e.g., 1, 2, 3, etc.); […] (e.g., Cells, Incubation, Reagent, etc.); VALUE; DESCRIPTION 1a; Reagent; 3 uL; [4/3x] 1 uM AID/2.67 U/mL UDG 1b; Reagent; 3 uL; 2 U/mL UDG 1c; Reagent; 3 uL; 1 uM AID 2a; Compound; 46 nL; Follow-up plates (0.64 uM - 10 mM) 2b; Control; 46 nL; ATA (16.4 nM - 10 mM) 3; Time; 10 min; incubation at room temperature 4; Reagents; 1 uL; [4x] 250 nM DJC20 / 250 nM DJC23 [Substrate] 5; Time; 4 hr; incubation at room temperature 6; Reagent; 4 uL; [2x] 250 mM NaOH 7; Time; 15 sec; centrifuge at 1000 rpm 8; Time; 30 min; incubation at room temperature 9a; Detection; fluorescence (Read 1: AID); EnVision (PerkinElmer) plate reader, 540 excitation and 590 emission filters 9b; Detection; fluorescence (Read 2: UDG); EnVision (PerkinElmer) plate reader, 560 excitation and 665 emission filters NOTES (numbers refer to sequence above) 1a; Reagents were dispensed in a medium-binding black solid-bottom Greiner plates (789176F) using a BioRptr liquid dispenser. Dispense 3 uL of [4/3x] 1 uM AID (provided by Kohli lab) and [4/3x] 2 U/mL UDG (NEB M0280L) into columns 1, 2, 5 to 48. 1b; Dispense 3 uL of [4/3x] 2 U/mL UDG into column 3. 1c; Dispense 3 uL of [4/3x] 1 uM AID into column 4. 2a; Compound ([…] [uM]: 0.64; 3.2; 16; 80; 400; 2,000; 10,000; 20,000) double pin-transferred (Dip Factor = 2) using the Kalypsys (Wako USA) pintool equipped with a 1536 pinhead for a final concentration range of 7.32 nM - 114 uM. 2b; 10 mM Aurintricarboxylic Acid (Sigma A1895) (ATA, 8-point, n = 2, 1:2.5 dilution in column 2) double pin-transferred (Dip Factor = 2) using the Kalypsys (Wako USA) pintool equipped with a 1536 pinhead for a [final] range of 186 nM - 114 uM. 3; Room temperature incubation. 4; Dispense 1 uL of substrate mixture from the Kohli lab [4x] […] DJC20 and [4x] 250 nM DJC23 into columns 1 to 48 . 5; Room temperature incubation. 6; Dispense 4 uL of […] [2x] 250 mM NaOH into columns 1 to 48. 7; Centrifugation step to remove bubbles. […]
A general note: In qHTS, concentration-response curves come from the screen itself.
For `COc1ccc2c(c[n+](C)c3c4cc5c(cc4ccc23)OCO5)c1OC`, the Potency was 17.8 µM (active). Next, `Cc1ccccc1CN1C(=O)CN=C(c2ccccc2)c2cc(Cl)ccc21`: “inactive”; `Cc1cccc(CN2C(=O)CN=C(c3ccccc3)c3cc(Cl)ccc32)c1`: “inactive”; `NC(Cc1cc(O)c(O)cc1O)C(=O)O` (stereo unspecified): 22.4 µM (active). For the molecule `Cc1cccc(-c2nc(CN3C(=O)CN=C(c4ccccc4)c4ccccc43)c(C)o2)c1`, the Potency entry is “inactive”. Under `O=C(c1ccc2c(c1)N(Cc1ccc(F)cc1)C(=O)c1ccccc1S2)N1CCC2(CC1)OCCO2` stands “inactive”. Under `CC(=O)c1c(O)c(C)c(O)c(Cc2c(O)c3c(c(C(=O)/C=C/c4ccccc4)c2O)OC(C)(C)C=C3)c1O` stands 14.1 µM (active); under `COc1cc(C(c2c(O)c3ccccc3oc2=O)c2c(C)n(C)n(-c3ccccc3)c2=O)ccc1O` (stereo unspecified), “inactive”; under `O=C(Nc1cc(C(F)(F)F)cc(C(F)(F)F)c1)c1cccn(Cc2ccccc2Cl)c1=O`, “inactive”. `NCC(O)c1cc(O)c(O)cc1F` (stereo unspecified): the Potency result is “inactive”.

Turning to `CN1CC[C@@]2(C)c3cc(O)ccc3N(C)C12` (stereo partly specified), the Potency is 22.4 µM (active). On to `Cc1c(C(c2ccc(Cl)cc2Cl)c2c(O)c3ccccc3oc2=O)c(=O)n(-c2ccccc2)n1C` (stereo unspecified), for which the Potency entry is “inactive”. For `Cc1ccc(NC(=O)N(Cc2ccc3c(c2)OCO3)C2CCN(Cc3ccccc3)CC2)cc1C`, the Potency entry was “inactive”. Consider `Cc1ccccc1CN1C(=O)C(C)N=C(c2ccccc2)c2ccccc21` (stereo unspecified), for which the Potency entry is “inactive”. With `CCCC1=Nc2cc(C(=O)NCCCN(CC)CC)ccc2Sc2ccccc21`, the Potency entry was “inactive”.

In the case of `O=S1(=O)N(CCN2CC=C(c3c[nH]c4cc(F)ccc34)CC2)c2cccc3c2N1CCC3`, the Potency entry was “inactive”.
